The results in this text go back to PubChem BioAssay (NCI).

Common to all, as to experiment: NCI-60 one-dose screen, 48 h (100 = growth as untreated, 0 = no growth, -100 = all killed)
Common to all, as to conditions: 10 µM unless noted

Experiment [1] concerns T-47D breast.
Experiment [2] relates to BT-549 breast.
Experiment [3] concerns MDA-MB-435 melanoma.
Experiment [4] concerns SW-620 colon.
In experiment [5] the test system is MCF7 breast.
In experiment [6] the test system is HCT-116 colon.
For experiment [7], the system named is HCC-2998 colon.
Experiment [8] has as its system KM12 colon.

This is part of a sample that, as a whole, favours compounds with a hit. Of some 83,000 tested, about 20% had one in any assay.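 Compound tested at a single concentration for 48 hours in 96-well plates; a percent growth value below 10 was scored as active.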 Unmarked numbers belong to inactive results. Calls of active or inactive are those of the source.

On to `COc1nc2c(c(=O)n1C)CN(c1ccccc1)C(=O)CN2C`, for which the growth was 26.8% [100 µM] in experiment [1]; 24.7% [100 µM] in experiment [2]; 66.2% [100 µM] in experiment [3]; 69.3% [100 µM] in experiment [4]; 24.2% [100 µM] in experiment [5]; 49.1% [100 µM] in experiment [6]. In addition, the figures for the growth in experiment [7] and in experiment [8] were 90.4% [100 µM] and 39.1% [100 µM], respectively.
Take `c1ccc2c(c1)nc(CN1CCOCC1)n1cc(N3CCCC3)nc21`: the growth is 95.6% in experiment [1]; 100% in experiment [2]; 106% in experiment [3]; 99.7% in experiment [4]; 96.5% in experiment [5]; 93.5% in experiment [6]. Also, the figures for the growth in experiment [7] and in experiment [8] were 99.8% and 99.1%, respectively.
Take `COc1ccc(NC(=O)c2nc(-c3cc(OC)c(OC)c(OC)c3)n(-c3cccc4ccccc34)n2)cc1OC`: the growth in experiment [1] is 50.3%; in experiment [2] it was 46.3%; in experiment [3], 47.4%; in experiment [4], 61.5%; in experiment [5], 26.2%; in experiment [6] it was 25.9%. In addition, the growth in experiment [7] was 47.4%; in experiment [8], 41.3%.
As for `COc1cccc(-c2nc3sccn3c2-c2ccnc(NCCNS(=O)(=O)c3cccc(Cl)c3)c2)c1`, the growth in experiment [1] is 1.84% (active); in experiment [2] it was 18.3%; in experiment [3], 59.7%; in experiment [4], 66.5%; in experiment [5], 43.2%; in experiment [6], 40%. Also, the growth was 64.2% in experiment [7] and 42.8% in experiment [8].
Consider `COC(=O)c1c2c(c(C)[n+]([O-])c1C)C(=O)C(NCc1ccc(F)cc1)=CC2=O`, for which the growth in experiment [1] was 6.75% (active); in experiment [2], 52.4%; in experiment [3], -72.9% (active); in experiment [4], 6.37% (active); in experiment [5], -0.8% (active); in experiment [6] it was 1.27% (active). Also, the growth in experiment [7] is 25.7%; in experiment [8], 19.9%.
As to `NC(=O)c1ccc[n+]([C@@H]2O[C@H](COP(=O)([O-])OP(=O)(O)OC[C@H]3O[C@@H](n4cnc5c(N)ncnc54)[C@H](O)[C@@H]3O)[C@@H](O)[C@H]2O)c1`, the growth in experiment [1] is 114%; in experiment [2], 95.9%; in experiment [3] it was 104%; in experiment [4], 107%; in experiment [5], 102%; in experiment [6], 94.7%. Besides, the growth in experiment [7] is 100%; in experiment [8] it was 101%.
For the compound `Cc1ccc(-c2c(-c3ccccc3)c(=O)oc3ccc(C)cc23)cc1`, the growth in experiment [1] was 84.3%; in experiment [2] it was 108%; in experiment [3] it was 103%; in experiment [4] it was 99.5%; in experiment [5] it was 116%; in experiment [6], 72.8%. Besides, the growth in experiment [7] is 90.5%; in experiment [8], 92%.
For `N=C1C(c2nc(-c3ccc(Br)cc3)cs2)=C(O)CN1Cc1cccnc1`, the growth is 46.3% in experiment [1]; 39.9% in experiment [2]; 53.4% in experiment [3]; 81.5% in experiment [4]; 77.9% in experiment [5]; 21.4% in experiment [6]. Moreover, the growth in experiment [7] was 85.9%; in experiment [8], 61.7%.
Turning to `COc1cc(OC)cc(C2CC(=O)Nc3c2c(C)nn3-c2nc3ccccc3[nH]2)c1` (stereo not given), the growth in experiment [1] is 12.6%; in experiment [2], 39.1%; in experiment [3], 9.66% (active); in experiment [4] it was 24%; in experiment [5], 7.95% (active); in experiment [6], 0.333% (active). The growth in experiment [7] was 69.1%; in experiment [8], 30.5%.
`CCOc1c(C#N)nnc2c(C#N)c(NC(=O)c3ccccc3)nn12`: the growth in experiment [1] is 98.8%; in experiment [2], 102%; in experiment [3], 102%; in experiment [4], 102%; in experiment [5], 93.4%; in experiment [6] it was 100%. For the same compound, the growth in experiment [7] was 104%; in experiment [8], 101%.
Turning to `CCCCCCCCCCCCCCCCCCOc1ccc(CC(=O)OCC[N+]2(C)CCCC2)cc1`, the growth in experiment [1] is 95.5%; in experiment [2], 123%; in experiment [3] it was 100%; in experiment [4], 95%; in experiment [5], 90.9%; in experiment [6], 92%. Also, the growth in experiment [7] was 104%; in experiment [8] it was 101%.
Regarding `N#C/C(=C\c1ccc(Br)cc1)n1nnc2cc(F)c(F)cc21`, the growth in experiment [1] was -1.87% (active); in experiment [2], 22.2%; in experiment [3], 4.75% (active); in experiment [4] it was 13.2%; in experiment [5] it was 14%; in experiment [6] it was 15.3%. Further, the growth in experiment [7] was 40%; in experiment [8], 10.3%.
With `COC(=O)/C=C1\S/C(=N\NS(=O)(=O)c2ccc(C)cc2)N(c2ccccc2)C1=O`, the growth was 99.2% in experiment [1]; 115% in experiment [2]; 102% in experiment [3]; 106% in experiment [4]; 94.5% in experiment [5]; 103% in experiment [6]. The growth was 121% in experiment [7] and 101% in experiment [8].
As to `Cc1cc(Cl)nc(NCc2cc(Nc3ccnc4cc(Cl)ccc34)ccc2F)n1`, the growth was 25.4% in experiment [1]; 65.5% in experiment [2]; 41.2% in experiment [3]; 43.9% in experiment [4]; 17.4% in experiment [5]; 23.7% in experiment [6]. Also, the results for the growth in experiment [7] and in experiment [8] were 73.1% and 79.9%, respectively.
`COc1cccc(-c2nc3sccn3c2-c2ccnc(NCCNS(=O)(=O)c3ccc(C(F)(F)F)cc3)c2)c1`: the growth is 5.15% (active) in experiment [1]; 10.4% in experiment [2]; 33.6% in experiment [3]; 64.9% in experiment [4]; 19.5% in experiment [5]; 27.9% in experiment [6]. The growth in experiment [7] is 70%; in experiment [8] it was 26.4%.
